# Bioassay records (PubChem)
# RPL19A-GFP yeast: alters RPL19A-GFP fluorescence in TOR pathway yeast screen | S. cerevisiae RPL19A-GFP strain, flow cytometry, 3 h; stronger effect = lower value | percent response vs DMSO, % at 10 µM | 330,000 tested, 0.3% active | AID 2025;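 active = percent response vs DMSO below 50%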;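 note: median channel GFP fluorescence of the barcoded RPL19A-GFP strain; lower means less RPL19A-GFP as with rapamycin TOR inhibition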
# CIT2 TOR yeast: modulators of TOR pathway CIT2-GFP in S. cerevisiae; S. cerevisiae CIT2-GFP strain, flow cytometry, 3 h; 100 means same as DMSO wells; GFP response vs DMSO, % at 10 µM; 320,000 tested, 0.065% active;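 active = GFP response relative to DMSO above a set limit, near the screen mean plus 3 SD, cut at about 150% in these data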;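 note: ratio of well median GFP fluorescence to mean of DMSO wells on the plate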
# AGP1-GFP MLPCN: modulators of TOR pathway AGP1-GFP in S. cerevisiae; S. cerevisiae AGP1-GFP multiplex flow cytometry, 3 h; GFP as percent of DMSO wells; GFP response vs DMSO, % at 10 µM; 320,000 tested, 0.02% active;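 active = GFP response relative to DMSO above a set limit, near screen average plus 3 SD, cut at about 150% in these data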;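 note: median GFP channel fluorescence of the gated AGP1 strain per well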
# Myeloid diff 2: myeloid differentiation induction | ER-HoxA9 myeloid progenitors, lysozyme-GFP differentiation, flow cytometry | calls only at 10 µM | 360,000 tested, 1% active | AID 624256;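 active = normalized GFP-positive differentiation at or above the plate's own cutoff, the solvent-only control mean plus 3 SD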;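 note: cells exposed to compound for four days before flow analysis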
# LAP4-GFP MLPCN: modulators of TOR pathway LAP4-GFP in S. cerevisiae. S. cerevisiae LAP4-GFP multiplex, flow cytometry GFP, 3 h; median GFP as percent of DMSO wells. GFP response vs DMSO, % at 10 µM. 320,000 tested, 0.34% active;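 active = GFP response vs DMSO above a set limit, about the screen mean plus 3 SD, cut at about 150% in these data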
# MEP2-GFP yeast: alters MEP2-GFP fluorescence in TOR pathway yeast screen; 330,000 tested, 0.51% active; GFP response vs DMSO, % at 10 µM; S. cerevisiae MEP2-GFP strain, flow cytometry GFP, 3 h; 100% = DMSO control level;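 active = GFP response versus DMSO above a set limit, roughly screen mean plus 3 SD, cut at about 180% in these data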;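 note: median GFP fluorescence of the barcode-gated MEP2-GFP cells per well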
# Myeloid diff CP1: promotes myeloid progenitor differentiation; ER-HoxA9 myeloid progenitors, GFP/Mac1 double-positive flow; shares compounds with Myeloid diff 2; calls only; 2,300 tested, 2% active;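 active = share of green or green-and-red cells above 9 and 9% in run 1 or 4 and 3% in run 2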
# GFP autofluor: counter-screen for myeloid differentiation promoters: compound fluorescence | shares compounds with Myeloid diff 2 | ER-HoxA9 myeloid progenitors, no estrogen, GFP autofluorescence flow cytometry; vehicle wells 0%, positive control 100% | fluorescence response, % (no concentration beside the values) | 2,300 tested, 7.4% active | AID 651707;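 active = over 5% cells positive for green fluorescent reporter, or over 2% positive for both it and APC stain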
# Calls only; 0 = inactive; - = not tested or not shown; + = active, no number. Sampled rows, rich in hits. Any-hit rate of the full collection: about 1.8%.
SMILES,RPL19A-GFP yeast,CIT2 TOR yeast,AGP1-GFP MLPCN,Myeloid diff 2,LAP4-GFP MLPCN,MEP2-GFP yeast,Myeloid diff CP1,GFP autofluor
COc1cc(NC(=O)c2cc(S(=O)(=O)N3CCCCC3)ccc2N2CCOCC2)cc(OC)c1,0,0,0,+,0,0,0,0
O=C(Nc1ccc2c(c1)nc1n2CCN(C2CCCCC2)C1)c1ccco1,-,-,-,0,-,-,-,-
CC(OC(=O)c1ccc(NC(=O)CC#N)cc1)C(=O)NC(c1ccccc1)c1ccccc1 (stereo unspecified),0,0,0,0,0,0,0,0
COCCCN1C(=O)C(CC(=O)NCCN2CCOCC2)CC(C(=O)N(C)C)=C1C (stereo unspecified),-,-,-,0,-,-,-,-
O=c1[nH]c(=O)n([C@H]2C[C@H](O)[C@@H](CO)O2)cc1I,0,0,0,0,0,0,-,-
CC(C(=O)N1CCc2ccccc2C1)N1C(=O)c2ccccc2C1=O (stereo unspecified),0,0,0,+,0,0,0,0
COC(C(=O)N/N=C(\C)c1ccc(C(C)(C)C)cc1)c1ccccc1 (stereo unspecified),0,0,0,0,0,0,-,-
C=CCOc1cccc(C2C(C(=O)c3ccco3)=C(O)C(=O)N2Cc2cccnc2)c1 (stereo unspecified),0,0,0,0,0,0,-,-
O=C(COC(=O)c1nc(Cl)ccc1Cl)NNC(=O)c1ccccc1,0,0,0,0,0,0,-,-
Cc1cccc(Cn2c(=O)n(-c3ccc(CC(=O)NCc4ccco4)cc3)c(=O)c3sccc32)c1,0,0,0,0,0,0,0,0
CC(C)C[C@H]1CN(CCCC[C@H]2CNC(=O)C(=O)N2CCc2ccccc2)C(=O)C(=O)N1CC1CCCCC1,-,-,-,0,-,-,-,-
O=C(Nc1cc(Br)ccc1O)c1cc(-c2cccs2)on1,0,0,0,+,0,0,0,0
Cc1c(NC(=O)C(C)OC(=O)c2cccs2)c(=O)n(-c2ccccc2)n1C (stereo unspecified),0,0,0,0,0,0,-,-
COc1cc(CNCCc2c[nH]c3ccccc23)ccc1OCc1ccc(F)cc1,0,0,0,0,0,0,0,0
NC(=S)N/N=C/c1ccc(-c2ccc([N+](=O)[O-])cc2)o1,0,0,0,0,0,0,0,0
CCCn1nnc(NC(=O)c2cc(Br)ccc2OC)n1,0,0,0,0,0,0,0,0
O=C(O)c1ccc(CSc2n[nH]c(-c3ccco3)n2)cc1,0,0,0,0,0,0,-,-
COc1ccc(Cl)cc1NC(=S)N(Cc1ccccc1C)CC1CCC(C(=O)O)CC1 (stereo unspecified),0,0,0,0,0,0,0,0
CN1CCN(S(=O)(=O)c2ccc(NC(=O)c3ccc(F)cc3Cl)cc2)CC1,0,0,0,0,0,0,-,-
O=C(CN1CCCCC1)N1CCN(S(=O)(=O)c2ccccc2)C1,0,0,0,0,0,0,-,-
CCN(CC)Cc1c(O)ccc2c([N+](=O)[O-])c(C)n(-c3ccc(OC)cc3)c12,0,0,0,+,0,0,0,0
O=C(NCc1ccc(Cl)cc1)C1CCN(S(=O)(=O)c2cccc3nonc23)CC1,0,0,0,0,0,0,-,-
COc1cccc(C(=O)CN2C3=NCCCN3c3ccccc32)c1,0,0,0,0,0,0,-,-
O=C(O)c1cccc(NC2=C(Cl)C(=O)c3ccccc3C2=O)c1,-,-,-,+,-,-,0,0
O=C(CSc1ccc(S(=O)(=O)N2CCOCC2)cn1)Nc1ccc(F)c(F)c1,0,0,0,0,0,0,-,-
SMILES,RPL19A-GFP yeast,CIT2 TOR yeast,AGP1-GFP MLPCN,Myeloid diff 2,LAP4-GFP MLPCN,MEP2-GFP yeast,Myeloid diff CP1,GFP autofluor
CC(Oc1ccc2ccccc2c1)C(=O)NNC(=O)Nc1ccccc1F (stereo unspecified),0,0,0,0,0,0,-,-
CC(C)Oc1ccccc1C1NC(=O)CCC1[N+](=O)[O-] (stereo unspecified),0,0,0,0,0,0,0,0
O=S(=O)(c1ccccc1)c1nc(-c2ccccc2)oc1NCc1cccnc1,0,0,0,0,0,0,-,-
O=C(O)Cc1sc(N/N=C\c2ccncc2)nc1-c1ccccc1,0,0,0,0,0,0,0,0
Cc1csc(SCc2nnc(-c3ccccc3Br)o2)n1,0,0,0,0,0,0,0,0
Cc1cc(=O)n(CNC(=O)c2ccccc2)c(=S)[nH]1,0,0,0,0,0,0,0,0
COC(=O)[C@]1(C)N[C@H](CN(C)C(C)=O)[C@@H]2C(=O)N(C)C(=O)[C@@H]21,0,0,0,0,0,0,-,-
O=S(=O)(NCc1cn2ccsc2n1)c1cccs1,0,0,0,0,0,0,-,-
CC1(C)CC(=O)C2=C(C1)NC(=O)NC2c1ccccc1 (stereo unspecified),0,0,0,0,0,0,-,-
N#CCCN1CCN(S(=O)(=O)c2ccc(C#N)cc2)CC1,0,0,0,0,0,0,0,0
O=C(Cn1ccc([N+](=O)[O-])n1)c1ccccc1,0,0,0,0,0,0,-,-
CCN(CC(=O)Nc1ccc(NC(C)=O)cc1)C(=O)CSc1nnc(-c2ccco2)n1CC,0,0,0,0,0,0,-,-
COCc1c(C)cc(C)c(/C=N/O)c1C,0,0,0,0,0,0,0,0
Cc1onc(-c2ccccc2)c1C(=O)Nc1nnc(-c2ccncc2)s1,0,0,0,0,0,0,-,-
OC1(c2cccc(C(F)(F)F)c2)CCN(CCN2CCCCC2)CC1,0,0,0,0,0,0,-,-
CCOc1ccc(-c2cnc3n2CCCCC3)cc1,0,0,0,0,0,0,-,-
CCCCN1C(=S)NC[C@@H]1Cc1ccc(O)cc1,0,0,0,0,0,0,-,-
COc1ccc(C(=O)C[n+]2ccc3c(c2)nnn3-c2ccccc2)cc1,0,0,0,+,0,0,0,0
COC(=O)CCC(=O)NN1C(=O)c2ccccc2C1=O,0,0,0,0,0,0,-,-
COc1cc(NC(=O)N[C@H](C(=O)O)C(C)C)cc(OC)c1,0,0,0,+,0,0,0,0
COC(=O)[C@H](CCSC)NC(=O)N1CCN(c2cccc(C(F)(F)F)c2)CC1,0,0,0,0,0,0,0,0
